This passage reports inhibition results from ChEMBL document CHEMBL1961873, “Compounds: GSK PKIS; Assays: Nanosyn kinase panel” (2012).

Values joined by “and” are separate entries in the source; they are usually repeats but may differ in a detail not shown here. Equal values may be shown once.

The target of assay [1] is T1, Serine/threonine-protein kinase D2 (Homo sapiens) (UniProt Q9BZL6).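 Further: mean value of PRKD2 inhibition, from the GSK PKIS screening panel.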
T1 sequence (whole entry): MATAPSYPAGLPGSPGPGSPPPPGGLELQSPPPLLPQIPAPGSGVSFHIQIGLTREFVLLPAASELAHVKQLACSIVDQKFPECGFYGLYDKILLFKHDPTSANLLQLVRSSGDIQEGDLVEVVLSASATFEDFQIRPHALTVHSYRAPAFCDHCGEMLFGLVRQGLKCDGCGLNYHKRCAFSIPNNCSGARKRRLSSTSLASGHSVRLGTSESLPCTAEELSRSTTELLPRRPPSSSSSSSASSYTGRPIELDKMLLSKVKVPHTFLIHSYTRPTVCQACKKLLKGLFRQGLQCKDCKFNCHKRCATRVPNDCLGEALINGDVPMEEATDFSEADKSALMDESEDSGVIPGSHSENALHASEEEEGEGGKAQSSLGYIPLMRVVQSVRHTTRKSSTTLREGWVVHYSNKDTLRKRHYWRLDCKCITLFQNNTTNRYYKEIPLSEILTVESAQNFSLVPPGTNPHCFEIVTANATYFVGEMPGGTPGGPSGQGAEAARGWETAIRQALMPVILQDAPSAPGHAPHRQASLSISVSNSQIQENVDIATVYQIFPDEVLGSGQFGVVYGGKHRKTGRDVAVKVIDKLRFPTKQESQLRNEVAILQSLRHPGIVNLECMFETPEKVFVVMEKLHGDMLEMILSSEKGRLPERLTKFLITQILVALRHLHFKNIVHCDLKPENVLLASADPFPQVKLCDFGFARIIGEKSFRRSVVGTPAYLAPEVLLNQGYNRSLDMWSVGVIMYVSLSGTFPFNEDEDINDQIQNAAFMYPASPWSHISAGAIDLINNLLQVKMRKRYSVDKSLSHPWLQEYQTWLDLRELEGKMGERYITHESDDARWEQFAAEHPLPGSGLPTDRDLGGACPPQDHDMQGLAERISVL
The settings on record: at 1 µM.

The target in assay [2] is T2, Serine/threonine-protein kinase D3 (Homo sapiens) (UniProt O94806).
T2 sequence (whole entry): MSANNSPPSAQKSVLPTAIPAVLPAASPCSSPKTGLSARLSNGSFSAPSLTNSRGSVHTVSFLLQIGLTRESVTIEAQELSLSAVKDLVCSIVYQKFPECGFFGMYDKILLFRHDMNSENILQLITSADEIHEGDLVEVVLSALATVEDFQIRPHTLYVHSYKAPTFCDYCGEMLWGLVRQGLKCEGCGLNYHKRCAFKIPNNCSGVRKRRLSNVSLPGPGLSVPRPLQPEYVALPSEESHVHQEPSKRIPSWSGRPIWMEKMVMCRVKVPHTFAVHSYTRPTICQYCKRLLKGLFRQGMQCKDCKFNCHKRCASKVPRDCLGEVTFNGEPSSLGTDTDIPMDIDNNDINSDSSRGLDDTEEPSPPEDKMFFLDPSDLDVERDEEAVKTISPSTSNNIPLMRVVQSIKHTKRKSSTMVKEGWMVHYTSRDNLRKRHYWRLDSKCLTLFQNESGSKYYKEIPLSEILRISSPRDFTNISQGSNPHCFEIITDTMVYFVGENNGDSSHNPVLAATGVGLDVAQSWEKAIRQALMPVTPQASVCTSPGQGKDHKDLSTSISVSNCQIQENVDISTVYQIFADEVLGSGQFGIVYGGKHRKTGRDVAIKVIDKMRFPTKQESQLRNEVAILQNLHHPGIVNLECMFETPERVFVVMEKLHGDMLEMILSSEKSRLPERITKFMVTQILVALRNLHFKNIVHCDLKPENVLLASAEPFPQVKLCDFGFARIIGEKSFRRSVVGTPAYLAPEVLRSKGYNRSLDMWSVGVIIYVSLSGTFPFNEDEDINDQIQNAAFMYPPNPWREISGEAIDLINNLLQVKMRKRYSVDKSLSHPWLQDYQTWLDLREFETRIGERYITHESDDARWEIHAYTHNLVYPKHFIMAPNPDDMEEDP
As to conditions: at 0.1 µM.

The target of assay [3] is T2, Serine/threonine-protein kinase D3 (Homo sapiens). As to conditions: at 1 µM.
Assay [4] deals with T3, cGMP-dependent protein kinase 1 (Homo sapiens) (UniProt Q13976).
T3 sequence (whole entry): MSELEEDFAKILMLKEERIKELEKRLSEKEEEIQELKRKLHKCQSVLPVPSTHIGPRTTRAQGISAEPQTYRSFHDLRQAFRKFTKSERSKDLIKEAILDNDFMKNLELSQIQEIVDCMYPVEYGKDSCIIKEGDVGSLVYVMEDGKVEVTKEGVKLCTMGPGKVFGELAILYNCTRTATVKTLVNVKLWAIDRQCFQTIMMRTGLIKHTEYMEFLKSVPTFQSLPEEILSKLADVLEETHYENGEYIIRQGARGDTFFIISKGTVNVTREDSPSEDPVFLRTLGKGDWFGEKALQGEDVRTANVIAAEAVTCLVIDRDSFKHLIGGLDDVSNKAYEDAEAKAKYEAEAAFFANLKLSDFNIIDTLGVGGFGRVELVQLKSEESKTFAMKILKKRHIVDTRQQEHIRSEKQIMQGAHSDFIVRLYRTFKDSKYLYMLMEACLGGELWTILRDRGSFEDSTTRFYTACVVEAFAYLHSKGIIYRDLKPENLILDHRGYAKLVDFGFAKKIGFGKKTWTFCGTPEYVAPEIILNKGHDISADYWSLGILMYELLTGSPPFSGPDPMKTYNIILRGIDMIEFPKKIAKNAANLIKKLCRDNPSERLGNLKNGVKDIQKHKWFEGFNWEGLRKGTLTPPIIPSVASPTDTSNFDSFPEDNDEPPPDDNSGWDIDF
As to conditions: at 0.1 µM.

For assay [5], the target named is T3, cGMP-dependent protein kinase 1 (Homo sapiens). As to conditions: at 1 µM.
Assay [6] has as its target T4, cGMP-dependent protein kinase 2 (Homo sapiens) (UniProt Q13237).
T4 sequence (whole entry): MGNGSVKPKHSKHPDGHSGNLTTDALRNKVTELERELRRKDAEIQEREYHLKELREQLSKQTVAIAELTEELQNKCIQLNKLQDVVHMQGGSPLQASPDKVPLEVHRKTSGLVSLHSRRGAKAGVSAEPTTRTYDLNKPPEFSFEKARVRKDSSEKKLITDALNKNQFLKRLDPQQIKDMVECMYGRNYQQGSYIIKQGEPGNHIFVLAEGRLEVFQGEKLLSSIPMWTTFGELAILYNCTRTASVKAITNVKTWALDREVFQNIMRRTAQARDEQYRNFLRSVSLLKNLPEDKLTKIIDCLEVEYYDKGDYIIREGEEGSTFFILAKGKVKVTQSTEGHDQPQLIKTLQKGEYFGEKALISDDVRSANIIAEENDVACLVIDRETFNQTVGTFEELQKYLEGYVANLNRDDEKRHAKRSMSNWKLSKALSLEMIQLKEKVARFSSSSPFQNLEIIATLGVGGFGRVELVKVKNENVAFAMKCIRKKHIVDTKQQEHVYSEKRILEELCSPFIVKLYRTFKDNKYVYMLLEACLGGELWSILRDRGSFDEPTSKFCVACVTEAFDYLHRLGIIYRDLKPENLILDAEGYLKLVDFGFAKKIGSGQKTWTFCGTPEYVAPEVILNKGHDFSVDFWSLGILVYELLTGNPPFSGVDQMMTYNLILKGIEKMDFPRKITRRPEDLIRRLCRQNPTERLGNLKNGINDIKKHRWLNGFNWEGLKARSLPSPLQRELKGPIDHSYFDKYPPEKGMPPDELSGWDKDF
As to conditions: at 0.1 µM.

The target of assay [7] is T4, cGMP-dependent protein kinase 2 (Homo sapiens). As to conditions: at 1 µM.
In assay [8] the target is T5, cAMP-dependent protein kinase catalytic subunit PRKX (Homo sapiens) (UniProt P51817).
T5 sequence (whole entry): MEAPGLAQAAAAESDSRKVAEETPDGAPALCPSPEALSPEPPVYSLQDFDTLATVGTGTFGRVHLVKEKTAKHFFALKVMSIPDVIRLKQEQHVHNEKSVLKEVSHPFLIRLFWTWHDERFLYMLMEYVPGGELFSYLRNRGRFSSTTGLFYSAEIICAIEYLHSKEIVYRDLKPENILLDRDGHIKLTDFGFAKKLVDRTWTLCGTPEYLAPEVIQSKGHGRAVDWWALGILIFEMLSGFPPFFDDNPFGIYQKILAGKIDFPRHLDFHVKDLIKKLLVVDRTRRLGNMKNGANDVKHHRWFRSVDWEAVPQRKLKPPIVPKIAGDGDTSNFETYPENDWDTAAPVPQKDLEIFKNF
As to conditions: at 0.1 µM.

For assay [9], the target named is T5, cAMP-dependent protein kinase catalytic subunit PRKX (Homo sapiens). As to conditions: at 1 µM.
Assay [10] concerns the target Rho-associated protein kinase 1 (Homo sapiens) (UniProt Q13464). The settings on record: at 0.1 µM.
For assay [11] the target is unchanged. As to conditions: at 1 µM.
Assay [12] deals with Rho-associated protein kinase 2 (Homo sapiens) (UniProt O75116). As to conditions: at 0.1 µM.
Assay [13] shares this target. As to conditions: at 1 µM.
Assay [14] concerns the target Ribosomal protein S6 kinase alpha-1 (Homo sapiens) (UniProt Q15418). As to conditions: at 0.1 µM.
For assay [15] the target is unchanged. The settings on record: at 1 µM.
The target in assay [16] is Ribosomal protein S6 kinase alpha-3 (Homo sapiens) (UniProt P51812). The settings on record: at 0.1 µM.
Assay [17] has the same target. As to conditions: at 1 µM.
Assay [18] addresses Ribosomal protein S6 kinase alpha-2 (Homo sapiens) (UniProt Q15349). The settings on record: at 0.1 µM.
For assay [19] the target is unchanged. The settings on record: at 1 µM.
Assay [20] deals with Ribosomal protein S6 kinase alpha-6 (Homo sapiens) (UniProt Q9UK32). The settings on record: at 0.1 µM.

Usually inhibition stands for the change of the read-out against control, counted positive when it falls.

Chain of Rho-associated protein kinase 1 (Homo sapiens) (Q13464 2-1354 limits assumed): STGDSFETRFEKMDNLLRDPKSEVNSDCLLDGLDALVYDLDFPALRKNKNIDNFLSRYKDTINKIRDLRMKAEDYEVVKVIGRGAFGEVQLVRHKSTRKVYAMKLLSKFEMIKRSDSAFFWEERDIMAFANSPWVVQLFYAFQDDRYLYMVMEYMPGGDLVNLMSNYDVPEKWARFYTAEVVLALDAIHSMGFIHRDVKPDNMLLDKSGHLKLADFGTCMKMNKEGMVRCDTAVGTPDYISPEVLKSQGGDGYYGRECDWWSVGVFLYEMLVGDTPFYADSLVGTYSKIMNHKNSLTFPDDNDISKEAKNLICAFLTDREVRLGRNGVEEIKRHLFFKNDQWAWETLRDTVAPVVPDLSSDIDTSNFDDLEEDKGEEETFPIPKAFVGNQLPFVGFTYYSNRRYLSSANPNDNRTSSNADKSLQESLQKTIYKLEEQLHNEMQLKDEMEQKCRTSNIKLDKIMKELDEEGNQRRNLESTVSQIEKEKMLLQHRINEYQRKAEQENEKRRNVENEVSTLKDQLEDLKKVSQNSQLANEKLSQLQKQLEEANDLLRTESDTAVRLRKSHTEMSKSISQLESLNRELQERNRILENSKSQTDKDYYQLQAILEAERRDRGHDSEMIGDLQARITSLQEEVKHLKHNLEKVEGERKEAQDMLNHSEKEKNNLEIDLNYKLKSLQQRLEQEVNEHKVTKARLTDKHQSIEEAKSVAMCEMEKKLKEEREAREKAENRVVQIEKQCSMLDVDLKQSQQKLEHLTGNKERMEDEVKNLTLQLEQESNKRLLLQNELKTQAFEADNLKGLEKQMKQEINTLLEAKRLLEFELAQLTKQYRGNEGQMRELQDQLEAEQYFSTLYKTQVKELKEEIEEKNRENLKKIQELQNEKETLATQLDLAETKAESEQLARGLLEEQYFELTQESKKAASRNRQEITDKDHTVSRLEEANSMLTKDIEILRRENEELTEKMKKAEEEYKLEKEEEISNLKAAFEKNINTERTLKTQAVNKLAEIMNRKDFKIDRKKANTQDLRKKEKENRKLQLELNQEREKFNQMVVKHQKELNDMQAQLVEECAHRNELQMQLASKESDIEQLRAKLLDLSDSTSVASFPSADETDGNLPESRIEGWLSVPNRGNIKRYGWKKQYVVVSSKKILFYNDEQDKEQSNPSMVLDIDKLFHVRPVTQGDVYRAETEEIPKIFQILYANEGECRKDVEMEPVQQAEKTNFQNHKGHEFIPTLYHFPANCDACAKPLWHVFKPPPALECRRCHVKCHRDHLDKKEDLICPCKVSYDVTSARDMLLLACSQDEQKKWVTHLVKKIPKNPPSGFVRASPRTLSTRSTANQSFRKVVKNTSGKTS
Chain of Ribosomal protein S6 kinase alpha-1 (Homo sapiens) (Q15418 whole entry): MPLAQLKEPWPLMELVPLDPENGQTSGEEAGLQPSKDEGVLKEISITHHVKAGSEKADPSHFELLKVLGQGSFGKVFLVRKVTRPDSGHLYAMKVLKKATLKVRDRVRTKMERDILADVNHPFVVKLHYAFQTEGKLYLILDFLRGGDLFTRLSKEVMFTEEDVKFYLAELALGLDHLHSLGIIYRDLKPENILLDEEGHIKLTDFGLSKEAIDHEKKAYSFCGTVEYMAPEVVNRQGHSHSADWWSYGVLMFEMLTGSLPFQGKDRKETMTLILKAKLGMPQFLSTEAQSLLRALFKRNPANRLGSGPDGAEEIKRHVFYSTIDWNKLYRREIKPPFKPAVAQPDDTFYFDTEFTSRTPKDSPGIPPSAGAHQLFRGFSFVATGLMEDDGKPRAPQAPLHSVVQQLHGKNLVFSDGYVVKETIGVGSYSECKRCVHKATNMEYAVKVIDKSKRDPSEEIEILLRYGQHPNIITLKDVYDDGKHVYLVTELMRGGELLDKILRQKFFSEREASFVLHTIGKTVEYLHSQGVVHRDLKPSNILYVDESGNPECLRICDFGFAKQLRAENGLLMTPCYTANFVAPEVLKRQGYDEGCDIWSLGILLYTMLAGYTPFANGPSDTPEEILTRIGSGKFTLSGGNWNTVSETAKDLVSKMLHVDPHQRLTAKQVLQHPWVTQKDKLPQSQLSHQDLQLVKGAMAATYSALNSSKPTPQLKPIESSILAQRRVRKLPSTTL
Chain of Ribosomal protein S6 kinase alpha-6 (Homo sapiens) (Q9UK32 whole entry): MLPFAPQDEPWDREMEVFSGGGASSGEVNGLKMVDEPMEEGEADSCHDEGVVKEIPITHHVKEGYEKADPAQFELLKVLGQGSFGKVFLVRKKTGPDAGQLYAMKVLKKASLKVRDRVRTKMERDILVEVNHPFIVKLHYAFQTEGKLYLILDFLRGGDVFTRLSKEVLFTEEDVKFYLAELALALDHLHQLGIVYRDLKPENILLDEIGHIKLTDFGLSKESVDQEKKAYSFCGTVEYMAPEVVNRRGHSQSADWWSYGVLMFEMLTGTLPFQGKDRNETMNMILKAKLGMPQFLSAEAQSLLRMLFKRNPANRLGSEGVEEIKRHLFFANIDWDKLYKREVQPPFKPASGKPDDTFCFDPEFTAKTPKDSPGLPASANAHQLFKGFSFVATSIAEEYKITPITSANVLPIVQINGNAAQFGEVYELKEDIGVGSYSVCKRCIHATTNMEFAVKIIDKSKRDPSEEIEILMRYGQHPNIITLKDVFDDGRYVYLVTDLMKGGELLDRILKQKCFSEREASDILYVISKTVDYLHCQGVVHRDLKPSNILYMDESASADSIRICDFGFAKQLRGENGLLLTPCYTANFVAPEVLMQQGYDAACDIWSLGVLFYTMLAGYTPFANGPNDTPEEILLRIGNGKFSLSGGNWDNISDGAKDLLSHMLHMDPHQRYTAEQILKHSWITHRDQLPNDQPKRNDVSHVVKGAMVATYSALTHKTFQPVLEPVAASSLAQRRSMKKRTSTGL
Chain of Rho-associated protein kinase 2 (Homo sapiens) (O75116 whole entry, looked up): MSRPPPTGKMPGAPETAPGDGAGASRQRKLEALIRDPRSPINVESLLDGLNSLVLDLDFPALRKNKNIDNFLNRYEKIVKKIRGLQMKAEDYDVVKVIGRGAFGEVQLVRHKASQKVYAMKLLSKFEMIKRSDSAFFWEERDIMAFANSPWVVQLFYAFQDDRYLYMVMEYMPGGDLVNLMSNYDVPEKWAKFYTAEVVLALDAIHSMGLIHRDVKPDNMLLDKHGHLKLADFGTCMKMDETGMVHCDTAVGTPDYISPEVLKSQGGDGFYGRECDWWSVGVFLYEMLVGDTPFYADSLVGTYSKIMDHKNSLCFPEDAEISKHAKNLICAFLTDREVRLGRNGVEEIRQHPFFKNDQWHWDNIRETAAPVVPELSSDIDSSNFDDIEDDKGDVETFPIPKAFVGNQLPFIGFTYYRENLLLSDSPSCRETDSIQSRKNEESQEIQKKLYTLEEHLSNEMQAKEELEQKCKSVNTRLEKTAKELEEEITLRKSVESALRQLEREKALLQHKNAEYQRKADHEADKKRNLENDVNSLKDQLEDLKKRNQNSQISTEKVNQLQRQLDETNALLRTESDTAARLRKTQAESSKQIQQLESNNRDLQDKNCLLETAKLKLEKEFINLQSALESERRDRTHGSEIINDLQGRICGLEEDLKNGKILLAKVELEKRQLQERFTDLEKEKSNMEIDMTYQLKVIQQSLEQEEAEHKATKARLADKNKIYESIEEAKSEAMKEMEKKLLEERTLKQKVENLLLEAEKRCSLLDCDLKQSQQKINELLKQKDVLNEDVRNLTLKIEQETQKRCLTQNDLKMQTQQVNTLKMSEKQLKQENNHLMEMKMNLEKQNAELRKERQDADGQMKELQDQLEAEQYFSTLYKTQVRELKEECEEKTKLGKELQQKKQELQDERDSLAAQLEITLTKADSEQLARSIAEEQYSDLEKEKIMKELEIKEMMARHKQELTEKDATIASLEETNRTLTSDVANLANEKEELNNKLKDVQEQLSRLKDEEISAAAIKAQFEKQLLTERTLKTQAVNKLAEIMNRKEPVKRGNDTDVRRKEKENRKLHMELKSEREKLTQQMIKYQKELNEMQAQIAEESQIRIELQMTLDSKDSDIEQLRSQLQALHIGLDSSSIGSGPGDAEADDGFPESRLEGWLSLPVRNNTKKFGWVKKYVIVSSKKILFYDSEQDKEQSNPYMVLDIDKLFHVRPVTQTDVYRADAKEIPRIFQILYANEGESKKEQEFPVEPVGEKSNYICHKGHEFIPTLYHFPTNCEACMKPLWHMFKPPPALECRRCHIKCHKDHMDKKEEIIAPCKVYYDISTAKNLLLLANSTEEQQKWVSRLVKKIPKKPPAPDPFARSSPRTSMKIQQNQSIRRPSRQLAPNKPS
Chain of Ribosomal protein S6 kinase alpha-3 (Homo sapiens) (P51812 whole entry): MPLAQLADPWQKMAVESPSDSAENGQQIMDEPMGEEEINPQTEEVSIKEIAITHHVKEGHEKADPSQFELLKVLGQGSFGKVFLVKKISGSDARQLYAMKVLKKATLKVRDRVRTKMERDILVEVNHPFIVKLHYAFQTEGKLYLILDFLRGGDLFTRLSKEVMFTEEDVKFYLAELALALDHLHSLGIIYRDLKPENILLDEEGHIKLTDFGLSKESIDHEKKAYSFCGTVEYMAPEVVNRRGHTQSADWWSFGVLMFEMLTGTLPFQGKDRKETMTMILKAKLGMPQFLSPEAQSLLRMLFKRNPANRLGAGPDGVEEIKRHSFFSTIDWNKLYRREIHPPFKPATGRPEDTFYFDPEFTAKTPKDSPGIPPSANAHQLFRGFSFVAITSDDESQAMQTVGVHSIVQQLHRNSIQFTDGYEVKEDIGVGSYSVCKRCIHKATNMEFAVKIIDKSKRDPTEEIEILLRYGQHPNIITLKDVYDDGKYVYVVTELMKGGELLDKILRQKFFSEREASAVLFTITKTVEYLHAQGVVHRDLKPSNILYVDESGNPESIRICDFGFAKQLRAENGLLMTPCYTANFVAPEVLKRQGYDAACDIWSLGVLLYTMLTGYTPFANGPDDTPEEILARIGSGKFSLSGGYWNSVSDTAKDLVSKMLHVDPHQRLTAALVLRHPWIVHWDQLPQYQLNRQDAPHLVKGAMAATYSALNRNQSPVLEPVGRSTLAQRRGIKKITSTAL

On to `Cc1nnc(-c2cccc(-c3ccc(C(=O)NCC4CC4)cc3)c2)o1`, for which the inhibition in [1] worked out at 7.93%; in assay [2], 6.14%; in [3] it was 7.35%; in assay [4], 3.58%; in [5] it was 5.43%; in assay [6], 3.23%. Besides, the inhibition in [7] was found to be 3.44%; in assay [8] it was 3.54%; in assay [9], 4.63%; in assay [10] it was 0.97%; in [11] it was 2.23%; in [12], 3.74%. Also, the inhibition in assay [13] is 6.19%; in [14], 2.8%; in [15] it was 4.92%; in [16] it was 1.25%; in assay [17] it was 1.76%; in assay [18], 3.01%. Also, the inhibition in assay [19] was found to be 2.85%; in [20], 2.12%.
For the molecule `CN1CCN(Cc2ccc(-c3cc4ncnc(Nc5ccc(OCc6cccc(F)c6)c(Cl)c5)c4s3)o2)CC1`, the inhibition in assay [1] was 4.28% and 7.23%; in assay [2] it was 2.56% and 5.35%; in assay [3], 4.4% and 6.3%; in assay [4], 2.05% and 4.47%; in [5], 1.78% and 7.9%; in assay [6], 0.82% and 2.4%. Further, the inhibition was 0.79% and 5.44% in [7]; 1.82% and 3.39% in [8]; 1.45% and 5.71% in [9]; 1.65% and 1.83% in assay [10]; 2% and 0.89% in assay [11]; 1.84% and 3.91% in assay [12]. The inhibition was 2.16% and 8.24% in [13]; 0.86% and 2.44% in [14]; 3.31% and 6.74% in assay [15]; 0.78% and 2.19% in [16]; 4.15% and 7.1% in [17]; 2.32% and 1.76% in [18]. Also, the inhibition in assay [19] is 3.34% and 4.93%; in assay [20], 1.22% and 1.16%.
As to `CS(=O)(=O)Nc1ccc(-c2cc(-c3ccccc3)cc(C(N)=O)c2N)cc1`, the inhibition in [1] came out at 1.14%; in [2], 1.65%; in [3], 2.57%; in assay [4] it was 2.68%; in assay [5], 2.84%; in assay [6], 1.37%. Moreover, the inhibition amounted to 2.4% in assay [7]; 1.16% in [8]; 1.26% in assay [9]; 1.5% in [10]; 1.71% in assay [11]; 0.41% in assay [12]. Further, the inhibition in assay [13] is 1.85%; in assay [14], -1.14%; in [15] it was 0.41%; in assay [16] it was -0.7%; in [17] it was 0.45%; in assay [18], -1.55%. Further, the inhibition was 0.47% in assay [19] and -1.16% in assay [20].
